Results on one sequence are retold here after article PMC7862700, “An all-to-all approach to the identification of sequence-specific readers for epigenetic DNA modifications on cytosine”.

Common to all, as to assay: DAPPL (digital affinity profiling via proximity ligation, sequencing); 10 mM Tris-HCl pH 7.5, 50 mM NaCl, 1 mM DTT, 4% glycerol, room temperature, 30 min; GST-TFs on glutathione beads, 16-mer random dsDNA library, 0.1% formaldehyde crosslink after washing; high values mean tight binding
Test [1] addresses T1, FEV (Homo sapiens, UniProt Q99581 1-238).
T1 sequence: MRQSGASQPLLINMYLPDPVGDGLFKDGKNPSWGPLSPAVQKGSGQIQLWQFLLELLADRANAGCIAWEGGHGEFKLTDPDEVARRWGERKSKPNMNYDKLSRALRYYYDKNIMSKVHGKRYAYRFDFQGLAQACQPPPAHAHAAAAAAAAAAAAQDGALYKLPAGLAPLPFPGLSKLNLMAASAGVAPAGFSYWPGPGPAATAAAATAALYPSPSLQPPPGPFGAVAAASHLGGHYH
Conditions: protein: recombinant; tags: N-terminal GST; dsDNA, one strand shown. Put shortly:
(§1)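 Each value of binding signal is a hexamer's read frequency for a factor divided by the same hexamer's frequency in the tag-only sample. Barcoded, bead-captured GST fusions of human transcription factors made in yeast were pooled with that sample and incubated with 200 nmole of a random double-stranded 16-mer DNA library in Tris/NaCl/DTT/glycerol buffer at room temperature for 30 min. Washing, 0.1% formaldehyde crosslinking, proximity ligation, PCR and Illumina NextSeq500 sequencing followed.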

Test [2] deals with ETV5 (Homo sapiens, UniProt P41161 1-510). Conditions: protein: recombinant; tags: N-terminal GST; dsDNA, one strand shown. Put shortly: as §1
Test [3] deals with HSF1 (Homo sapiens, UniProt Q00613 1-529). The settings on record: protein: recombinant; tags: N-terminal GST; chain copies: 3; dsDNA, one strand shown. A digest of the protocol: as §1
For test [4], the target named is T2, SPIC (Homo sapiens, UniProt Q8N5J4 1-248).
T2 sequence: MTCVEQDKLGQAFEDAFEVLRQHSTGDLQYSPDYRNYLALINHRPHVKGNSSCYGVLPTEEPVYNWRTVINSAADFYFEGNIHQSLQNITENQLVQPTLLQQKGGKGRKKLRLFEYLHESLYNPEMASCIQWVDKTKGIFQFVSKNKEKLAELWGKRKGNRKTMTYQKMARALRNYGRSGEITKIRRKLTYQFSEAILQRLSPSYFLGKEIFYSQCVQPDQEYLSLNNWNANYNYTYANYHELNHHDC
The settings on record: protein: recombinant; tags: N-terminal GST; dsDNA, one strand shown. Put shortly:
as §1

The target in test [5] is ELF4 (Homo sapiens, UniProt Q99607 1-663). The settings on record: protein: recombinant; tags: N-terminal GST; dsDNA, one strand shown. Put shortly: as §1
Test [6] addresses T3, ELK4 (Homo sapiens, UniProt P28324-2 1-405).
T3 sequence: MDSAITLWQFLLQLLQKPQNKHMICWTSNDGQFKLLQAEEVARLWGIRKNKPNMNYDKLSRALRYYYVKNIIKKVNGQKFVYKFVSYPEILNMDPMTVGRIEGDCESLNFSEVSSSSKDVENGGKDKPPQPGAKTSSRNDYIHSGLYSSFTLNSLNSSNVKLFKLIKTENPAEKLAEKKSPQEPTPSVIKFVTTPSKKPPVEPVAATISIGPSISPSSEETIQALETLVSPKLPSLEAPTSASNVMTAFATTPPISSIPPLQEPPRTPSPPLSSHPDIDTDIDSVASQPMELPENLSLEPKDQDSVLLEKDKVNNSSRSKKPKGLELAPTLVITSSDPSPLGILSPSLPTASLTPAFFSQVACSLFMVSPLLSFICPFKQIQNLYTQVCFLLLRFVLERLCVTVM
The settings on record: protein: recombinant; tags: N-terminal GST; dsDNA, one strand shown. A digest of the protocol: as §1

The target of test [7] is T4, ETV2 (Homo sapiens, UniProt O00321 1-342).
T4 sequence: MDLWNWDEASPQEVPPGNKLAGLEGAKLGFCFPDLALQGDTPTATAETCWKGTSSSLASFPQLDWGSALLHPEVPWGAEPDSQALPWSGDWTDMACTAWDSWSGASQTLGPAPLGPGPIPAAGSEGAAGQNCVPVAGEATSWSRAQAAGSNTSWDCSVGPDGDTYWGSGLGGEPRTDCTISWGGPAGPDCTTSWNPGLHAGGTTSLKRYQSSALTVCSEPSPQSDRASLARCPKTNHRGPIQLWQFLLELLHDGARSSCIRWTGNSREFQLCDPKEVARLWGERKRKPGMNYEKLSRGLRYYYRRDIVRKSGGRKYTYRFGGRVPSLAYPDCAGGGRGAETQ
The settings on record: protein: recombinant; tags: N-terminal GST; dsDNA, one strand shown. Put shortly: as §1

The target of test [8] is T5, ELF3 (Homo sapiens, UniProt P78545 1-371).
T5 sequence: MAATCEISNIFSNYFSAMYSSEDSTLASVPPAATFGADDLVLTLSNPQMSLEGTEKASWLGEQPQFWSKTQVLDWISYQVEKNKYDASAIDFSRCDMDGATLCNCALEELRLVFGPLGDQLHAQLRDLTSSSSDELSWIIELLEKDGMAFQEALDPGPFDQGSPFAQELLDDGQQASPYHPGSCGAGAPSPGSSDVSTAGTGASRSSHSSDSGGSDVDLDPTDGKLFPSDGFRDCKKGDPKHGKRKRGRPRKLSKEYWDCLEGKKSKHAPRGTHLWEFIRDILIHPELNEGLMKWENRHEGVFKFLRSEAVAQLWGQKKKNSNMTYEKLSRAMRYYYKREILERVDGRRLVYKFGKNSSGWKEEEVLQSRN
The settings on record: protein: recombinant; tags: N-terminal GST; dsDNA, one strand shown. Put shortly:
as §1

For test [9], the target named is CRX (Homo sapiens, UniProt O43186 1-299). The settings on record: protein: recombinant; tags: N-terminal GST; dsDNA, one strand shown. Put shortly:
as §1

In test [10] the target is ETV1 (Homo sapiens, UniProt P50549 1-477). The settings on record: protein: recombinant; tags: N-terminal GST; dsDNA, one strand shown. A digest of the protocol: as §1
The target of test [11] is T6, ERF (Homo sapiens, UniProt P50548 1-548).
T6 sequence: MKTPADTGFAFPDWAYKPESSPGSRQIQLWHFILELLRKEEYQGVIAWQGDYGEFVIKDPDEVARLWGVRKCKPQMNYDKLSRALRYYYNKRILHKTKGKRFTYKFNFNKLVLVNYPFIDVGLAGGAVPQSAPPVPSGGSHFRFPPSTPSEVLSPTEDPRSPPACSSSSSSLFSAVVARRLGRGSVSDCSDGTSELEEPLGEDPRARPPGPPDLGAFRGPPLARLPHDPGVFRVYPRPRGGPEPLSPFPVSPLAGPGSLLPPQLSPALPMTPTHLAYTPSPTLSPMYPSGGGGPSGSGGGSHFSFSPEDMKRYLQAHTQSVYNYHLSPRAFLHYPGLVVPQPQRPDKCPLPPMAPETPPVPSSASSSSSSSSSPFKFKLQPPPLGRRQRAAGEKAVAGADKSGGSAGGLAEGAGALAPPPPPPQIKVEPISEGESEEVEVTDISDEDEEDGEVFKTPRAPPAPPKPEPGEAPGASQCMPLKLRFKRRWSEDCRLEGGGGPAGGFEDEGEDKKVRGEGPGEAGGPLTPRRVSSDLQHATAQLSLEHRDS
The settings on record: protein: recombinant; tags: N-terminal GST; dsDNA, one strand shown. Put shortly:
as §1

Test [12] addresses T7, ETV3L (Homo sapiens, UniProt Q6ZN32 1-361).
T7 sequence: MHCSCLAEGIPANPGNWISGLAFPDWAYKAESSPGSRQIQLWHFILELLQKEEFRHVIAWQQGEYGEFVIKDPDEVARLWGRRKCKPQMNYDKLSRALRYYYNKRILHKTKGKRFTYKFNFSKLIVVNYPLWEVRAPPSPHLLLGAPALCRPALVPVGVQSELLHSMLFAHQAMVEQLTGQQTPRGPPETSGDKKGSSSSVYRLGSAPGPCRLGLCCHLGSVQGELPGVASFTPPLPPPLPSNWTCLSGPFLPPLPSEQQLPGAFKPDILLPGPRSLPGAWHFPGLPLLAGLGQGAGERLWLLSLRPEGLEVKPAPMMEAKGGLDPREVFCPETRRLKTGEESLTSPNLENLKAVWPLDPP
The settings on record: protein: recombinant; tags: N-terminal GST; dsDNA, one strand shown. Put shortly:
as §1

For test [13], the target named is T8, ETS2 (Homo sapiens, UniProt P15036 1-469).
T8 sequence: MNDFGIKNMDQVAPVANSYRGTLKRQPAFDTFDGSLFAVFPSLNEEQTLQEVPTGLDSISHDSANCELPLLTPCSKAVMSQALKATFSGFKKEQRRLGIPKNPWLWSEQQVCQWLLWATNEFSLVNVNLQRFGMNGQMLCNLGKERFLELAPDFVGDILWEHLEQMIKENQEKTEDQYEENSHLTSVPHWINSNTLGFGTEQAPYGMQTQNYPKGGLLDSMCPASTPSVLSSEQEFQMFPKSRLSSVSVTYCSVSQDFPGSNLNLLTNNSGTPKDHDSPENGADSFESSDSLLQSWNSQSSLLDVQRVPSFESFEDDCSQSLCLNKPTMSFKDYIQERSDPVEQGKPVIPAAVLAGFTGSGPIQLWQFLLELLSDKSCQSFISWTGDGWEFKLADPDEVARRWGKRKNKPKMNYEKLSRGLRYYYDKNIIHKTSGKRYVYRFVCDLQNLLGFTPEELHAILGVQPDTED
Conditions: protein: recombinant; tags: N-terminal GST; dsDNA, one strand shown. A digest of the protocol:
as §1

Test [14] concerns the target T9, SPDEF (Homo sapiens, UniProt O95238 1-335).
T9 sequence: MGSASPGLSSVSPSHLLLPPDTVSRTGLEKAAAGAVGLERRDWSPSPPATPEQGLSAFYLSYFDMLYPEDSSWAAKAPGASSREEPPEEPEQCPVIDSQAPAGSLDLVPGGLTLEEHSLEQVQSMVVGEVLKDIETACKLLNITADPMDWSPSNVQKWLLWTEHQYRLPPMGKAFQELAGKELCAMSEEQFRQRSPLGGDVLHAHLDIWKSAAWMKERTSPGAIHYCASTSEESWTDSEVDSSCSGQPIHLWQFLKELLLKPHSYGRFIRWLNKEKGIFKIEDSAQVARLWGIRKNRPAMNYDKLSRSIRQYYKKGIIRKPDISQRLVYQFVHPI
Conditions: protein: recombinant; tags: N-terminal GST; dsDNA, one strand shown. A digest of the protocol:
as §1

The target in test [15] is T10, ETV7 (Homo sapiens, UniProt Q9Y603 1-341).
T10 sequence: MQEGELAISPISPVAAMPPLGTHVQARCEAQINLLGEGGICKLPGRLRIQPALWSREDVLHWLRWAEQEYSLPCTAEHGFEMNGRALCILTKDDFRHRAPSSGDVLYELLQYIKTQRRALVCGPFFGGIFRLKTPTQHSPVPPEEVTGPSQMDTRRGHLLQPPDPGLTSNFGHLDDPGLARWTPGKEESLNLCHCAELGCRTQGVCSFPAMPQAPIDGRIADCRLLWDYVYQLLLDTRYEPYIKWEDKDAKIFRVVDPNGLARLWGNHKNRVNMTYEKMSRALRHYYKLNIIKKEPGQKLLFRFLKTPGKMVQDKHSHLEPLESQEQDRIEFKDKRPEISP
Conditions: protein: recombinant; tags: N-terminal GST; dsDNA, one strand shown. A digest of the protocol:
as §1

Test [16] deals with T11, ELF5 (Homo sapiens, UniProt Q9UKW6-2 1-255).
T11 sequence: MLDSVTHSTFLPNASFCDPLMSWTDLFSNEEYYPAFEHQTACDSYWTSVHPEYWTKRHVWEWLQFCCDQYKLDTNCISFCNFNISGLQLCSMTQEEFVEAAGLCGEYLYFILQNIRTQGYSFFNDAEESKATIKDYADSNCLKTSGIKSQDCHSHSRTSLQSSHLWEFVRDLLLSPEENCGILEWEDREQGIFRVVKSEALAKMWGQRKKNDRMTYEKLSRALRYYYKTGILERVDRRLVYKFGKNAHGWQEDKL
Conditions: protein: recombinant; tags: N-terminal GST; dsDNA, one strand shown. A digest of the protocol: as §1

Test [17] addresses T12, ETV3 (Homo sapiens, UniProt P41162-2 1-143).
T12 sequence: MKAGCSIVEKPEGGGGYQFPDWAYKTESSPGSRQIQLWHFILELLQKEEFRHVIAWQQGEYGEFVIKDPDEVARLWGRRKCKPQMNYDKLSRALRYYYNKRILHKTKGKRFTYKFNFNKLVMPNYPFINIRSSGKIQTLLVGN
Conditions: protein: recombinant; tags: N-terminal GST; dsDNA, one strand shown. Put shortly: as §1

Test [18] addresses ETV6 (Homo sapiens, UniProt P41212 1-452). Conditions: protein: recombinant; tags: N-terminal GST; dsDNA, one strand shown. Put shortly: as §1

Chain of ELF4 (Q99607 whole entry): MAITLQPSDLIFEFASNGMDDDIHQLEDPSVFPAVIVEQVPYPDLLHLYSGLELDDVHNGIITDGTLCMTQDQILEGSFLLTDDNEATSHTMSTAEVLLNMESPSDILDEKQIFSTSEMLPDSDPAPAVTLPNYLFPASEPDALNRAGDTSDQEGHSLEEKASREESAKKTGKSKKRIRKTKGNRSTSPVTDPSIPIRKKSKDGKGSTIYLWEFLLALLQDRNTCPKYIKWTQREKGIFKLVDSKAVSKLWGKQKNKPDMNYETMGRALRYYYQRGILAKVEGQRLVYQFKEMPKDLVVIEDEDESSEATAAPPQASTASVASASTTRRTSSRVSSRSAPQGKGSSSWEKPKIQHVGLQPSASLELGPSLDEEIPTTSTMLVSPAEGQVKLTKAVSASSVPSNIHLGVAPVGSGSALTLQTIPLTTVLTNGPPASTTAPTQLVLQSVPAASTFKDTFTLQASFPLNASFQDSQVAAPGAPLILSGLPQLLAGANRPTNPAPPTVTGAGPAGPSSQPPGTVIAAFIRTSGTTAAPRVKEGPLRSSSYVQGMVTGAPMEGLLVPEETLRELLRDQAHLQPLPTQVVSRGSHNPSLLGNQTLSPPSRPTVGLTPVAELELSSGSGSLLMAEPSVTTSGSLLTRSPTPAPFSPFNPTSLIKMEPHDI
Chain of ETV5 (P41161 whole entry): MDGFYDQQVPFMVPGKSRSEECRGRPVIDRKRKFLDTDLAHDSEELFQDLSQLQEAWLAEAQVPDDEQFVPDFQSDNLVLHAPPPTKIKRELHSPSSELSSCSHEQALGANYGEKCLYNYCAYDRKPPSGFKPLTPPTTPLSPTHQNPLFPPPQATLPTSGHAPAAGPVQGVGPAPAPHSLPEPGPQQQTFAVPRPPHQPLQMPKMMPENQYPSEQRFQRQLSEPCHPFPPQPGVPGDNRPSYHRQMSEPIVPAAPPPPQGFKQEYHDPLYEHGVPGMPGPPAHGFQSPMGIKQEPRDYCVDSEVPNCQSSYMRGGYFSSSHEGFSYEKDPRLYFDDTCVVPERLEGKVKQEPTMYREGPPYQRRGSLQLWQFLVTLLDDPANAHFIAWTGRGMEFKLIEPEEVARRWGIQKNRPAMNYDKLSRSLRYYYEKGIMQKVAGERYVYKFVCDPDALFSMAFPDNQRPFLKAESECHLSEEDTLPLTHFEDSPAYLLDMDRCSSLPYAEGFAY
Chain of HSF1 (Q00613 whole entry): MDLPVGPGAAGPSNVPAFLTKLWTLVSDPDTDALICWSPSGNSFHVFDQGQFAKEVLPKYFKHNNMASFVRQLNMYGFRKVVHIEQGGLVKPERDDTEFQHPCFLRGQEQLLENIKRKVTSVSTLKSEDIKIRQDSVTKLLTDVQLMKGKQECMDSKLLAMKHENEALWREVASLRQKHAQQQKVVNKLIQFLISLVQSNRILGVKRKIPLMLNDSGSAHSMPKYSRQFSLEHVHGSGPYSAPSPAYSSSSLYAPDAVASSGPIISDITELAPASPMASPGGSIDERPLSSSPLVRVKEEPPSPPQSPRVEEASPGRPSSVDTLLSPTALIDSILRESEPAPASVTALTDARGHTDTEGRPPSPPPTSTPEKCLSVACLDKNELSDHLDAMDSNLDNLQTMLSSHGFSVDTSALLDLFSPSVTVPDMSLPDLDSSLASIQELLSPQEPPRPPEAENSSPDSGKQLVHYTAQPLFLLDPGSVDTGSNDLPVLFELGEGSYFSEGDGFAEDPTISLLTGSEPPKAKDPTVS
Chain of ETV6 (P41212 whole entry): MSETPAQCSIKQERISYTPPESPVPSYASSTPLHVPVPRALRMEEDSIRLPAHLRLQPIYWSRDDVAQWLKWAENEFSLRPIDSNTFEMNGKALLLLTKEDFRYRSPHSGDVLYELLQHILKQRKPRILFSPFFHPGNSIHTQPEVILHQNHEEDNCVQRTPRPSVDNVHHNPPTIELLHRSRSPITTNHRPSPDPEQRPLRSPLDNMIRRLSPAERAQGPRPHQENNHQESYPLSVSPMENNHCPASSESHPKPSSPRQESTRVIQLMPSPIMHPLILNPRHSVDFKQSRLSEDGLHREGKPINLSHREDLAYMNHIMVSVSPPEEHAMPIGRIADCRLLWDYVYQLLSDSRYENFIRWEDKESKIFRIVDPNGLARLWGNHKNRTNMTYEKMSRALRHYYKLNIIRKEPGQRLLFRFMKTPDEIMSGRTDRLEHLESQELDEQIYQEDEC
Chain of CRX (O43186 whole entry): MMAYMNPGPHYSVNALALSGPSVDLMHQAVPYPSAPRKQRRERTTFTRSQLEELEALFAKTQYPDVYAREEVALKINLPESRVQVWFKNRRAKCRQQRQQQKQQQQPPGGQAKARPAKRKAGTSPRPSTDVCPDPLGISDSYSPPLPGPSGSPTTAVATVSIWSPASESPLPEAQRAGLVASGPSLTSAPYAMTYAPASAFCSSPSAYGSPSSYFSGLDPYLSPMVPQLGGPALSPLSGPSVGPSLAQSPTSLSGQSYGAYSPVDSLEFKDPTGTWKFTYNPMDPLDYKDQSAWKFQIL
Chain of ETV1 (P50549 whole entry): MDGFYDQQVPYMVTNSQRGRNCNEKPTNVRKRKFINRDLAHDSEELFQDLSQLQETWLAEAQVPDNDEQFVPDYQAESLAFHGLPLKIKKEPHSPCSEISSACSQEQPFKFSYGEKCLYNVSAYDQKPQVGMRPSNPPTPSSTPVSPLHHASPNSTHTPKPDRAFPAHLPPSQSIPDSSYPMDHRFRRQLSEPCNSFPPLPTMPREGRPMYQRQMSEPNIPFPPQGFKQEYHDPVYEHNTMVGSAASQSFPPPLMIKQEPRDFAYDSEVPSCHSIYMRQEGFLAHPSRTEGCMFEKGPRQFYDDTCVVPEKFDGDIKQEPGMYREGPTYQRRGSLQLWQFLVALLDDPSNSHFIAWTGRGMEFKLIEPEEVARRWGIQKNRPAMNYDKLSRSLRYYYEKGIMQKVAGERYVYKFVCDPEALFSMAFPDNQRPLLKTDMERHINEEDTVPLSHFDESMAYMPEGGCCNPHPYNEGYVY

Consider ATATTA, for which the binding signal in test [1] is 1.07 fold enrichment (6-mer frequency, TF over GST control); in test [2], 1.14 fold enrichment (6-mer frequency, TF over GST control); in [3] it was 1.35 fold enrichment (6-mer frequency, TF over GST control); in [4], 1.23 fold enrichment (6-mer frequency, TF over GST control); in [5] it was 1.13 fold enrichment (6-mer frequency, TF over GST control); in test [6], 1.16 fold enrichment (6-mer frequency, TF over GST control). For the same sequence, the binding signal is 1.13 fold enrichment (6-mer frequency, TF over GST control) in [7]; 1.21 fold enrichment (6-mer frequency, TF over GST control) in test [8]; 1.8 fold enrichment (6-mer frequency, TF over GST control) in test [9]; 1.17 fold enrichment (6-mer frequency, TF over GST control) in test [10]; 1.16 fold enrichment (6-mer frequency, TF over GST control) in test [11]; 1.17 fold enrichment (6-mer frequency, TF over GST control) in [12]. The binding signal in test [13] is 1.06 fold enrichment (6-mer frequency, TF over GST control); in [14], 1.11 fold enrichment (6-mer frequency, TF over GST control); in [15], 1.1 fold enrichment (6-mer frequency, TF over GST control); in test [16], 1.09 fold enrichment (6-mer frequency, TF over GST control); in [17], 1.18 fold enrichment (6-mer frequency, TF over GST control); in test [18] it was 1.13 fold enrichment (6-mer frequency, TF over GST control).
